Test systems include NCI-H23 lung; NCI-H226 lung; NCI-H322M lung; HOP-62 NSCLC; NCI-H460 lung; HOP-92 NSCLC; NCI-H522 lung; A549/ATCC NSCLC; 786-0 renal; COLO 205 colon; DU-145 prostate; K-562 leukemia; MALME-3M melanoma; MDA-MB-231 breast; RXF 393 renal; SF-268 CNS; SF-295 CNS; SF-539 CNS; UACC-257 melanoma; M14 melanoma.
Experiment in all cases: NCI-60 one-dose screen, 48 h (100 = growth as untreated, 0 = no growth, -100 = all killed)
Holding throughout (conditions): 10 µM unless noted

Structures are written as SMILES. This is part of a sample that, as a whole, favours compounds with a hit. Of some 83,000 tested, about 20% had one in any assay.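 How to read the values: 0–100, growth inhibition (40 = 60% inhibited); 0, no net growth; -100 to 0, cell death (-40 = 40% of starting cells died; -100 = all dead).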 A number with no mark means an inactive call. Activity calls are given as the source filed them. Rule for the calls: active = growth percent below 10; inactive = the rest.

For the compound `COc1cc2c(c(OC)c1OC)C(=O)CC(c1cccc(NC(=O)c3ccccc3Br)c1)O2` (stereo not given), the growth in the experiment with NCI-H23 lung is 98.4%; with NCI-H226 lung, 84.8%; with NCI-H322M lung, 96%; in the experiment with HOP-62 NSCLC it was 97.4%; with NCI-H460 lung it was 90.4%; in the experiment on HOP-92 NSCLC it was 65.2%. The growth is 66.7% in the experiment with NCI-H522 lung; 88.1% in the experiment on A549/ATCC NSCLC; 103% with 786-0 renal; 116% in the experiment with COLO 205 colon; 97.1% in the experiment on DU-145 prostate; 70.2% with K-562 leukemia. For the same compound, the growth in the experiment with MALME-3M melanoma is 105%; with MDA-MB-231 breast, 98.6%; with RXF 393 renal, 99.4%; in the experiment with SF-268 CNS, 90.5%; with SF-295 CNS, 92.5%; in the experiment on SF-539 CNS, 96.5%. Besides, the growth is 90.1% in the experiment with UACC-257 melanoma and 97.8% with M14 melanoma.
For `Cc1ccc2[nH]c(=O)c3c(c2c1)OC(N)=C(C#N)C31C(=O)c2cccc3cccc1c23` (stereo not given), the growth in the experiment on NCI-H23 lung is 103%; in the experiment on NCI-H226 lung it was 91.1%; in the experiment with NCI-H322M lung, 100%; in the experiment with HOP-62 NSCLC it was 98.2%; in the experiment on NCI-H460 lung, 101%; in the experiment on HOP-92 NSCLC, 104%. For the same compound, the growth in the experiment with NCI-H522 lung is 89.3%; in the experiment on A549/ATCC NSCLC, 103%; with 786-0 renal, 100%; with COLO 205 colon, 103%; in the experiment with DU-145 prostate, 101%; in the experiment with K-562 leukemia it was 87.8%. Further, the growth in the experiment with MALME-3M melanoma was 99.2%; with MDA-MB-231 breast, 87.4%; in the experiment with RXF 393 renal, 97%; in the experiment on SF-268 CNS, 94.6%; with SF-295 CNS, 104%; in the experiment on SF-539 CNS, 95.9%. For the same compound, the values for the growth with UACC-257 melanoma and in the experiment with M14 melanoma were 108% and 98.2%, respectively.
As to `CC1O[C@@H]2C[C@@](O)([C@H]1O)n1c3ccccc3c3c4c(c5c6ccccc6n2c5c31)C(=O)NC4=O` (stereo not given in full), the growth in the experiment on NCI-H23 lung was 33.7%; in the experiment with NCI-H226 lung, 37.2%; in the experiment on NCI-H322M lung, 62.8%; in the experiment on HOP-62 NSCLC it was 13.4%; in the experiment with NCI-H460 lung, 11.3%; in the experiment on HOP-92 NSCLC, 121%. The growth with NCI-H522 lung was 30.7%; in the experiment on A549/ATCC NSCLC, 32.3%; in the experiment with 786-0 renal, 48.8%; in the experiment with COLO 205 colon it was 11.2%; in the experiment on DU-145 prostate it was 57.8%; with K-562 leukemia, 30%. Moreover, the growth was 50.3% in the experiment with MALME-3M melanoma; 57.8% with MDA-MB-231 breast; 49.2% in the experiment with RXF 393 renal; 49.8% in the experiment with SF-268 CNS; 19.2% in the experiment on SF-295 CNS; 33.2% in the experiment on SF-539 CNS. The growth was 47.9% in the experiment on UACC-257 melanoma and 25.7% with M14 melanoma.
On to `CC(=O)c1cc(-c2ccccc2N)n(-c2ccc3c(c2)OCO3)c1C`, for which the growth with NCI-H23 lung was 43.4%; in the experiment with NCI-H226 lung, -0.426% (active); in the experiment with NCI-H322M lung, 31.6%; in the experiment with HOP-62 NSCLC, 30.6%; in the experiment on NCI-H460 lung, 2.71% (active); in the experiment with HOP-92 NSCLC it was 38.8%. Moreover, the growth with NCI-H522 lung was 18.4%; with A549/ATCC NSCLC, 19.5%; with 786-0 renal, 23.9%; with COLO 205 colon it was -18.6% (active); in the experiment with DU-145 prostate it was 9.47% (active); in the experiment with K-562 leukemia, 5.63% (active). Moreover, the growth in the experiment on MALME-3M melanoma was 48.7%; with MDA-MB-231 breast it was 21.3%; in the experiment with RXF 393 renal, 39.7%; with SF-268 CNS, 31.5%; with SF-295 CNS, -10% (active); in the experiment with SF-539 CNS it was -0.915% (active). For the same compound, the growth in the experiment with UACC-257 melanoma was 76.6%; with M14 melanoma, 10%.
For `c1ccc(CCc2ccccc2-c2cc(-c3ccccc3)on2)cc1`, the growth in the experiment on NCI-H23 lung was 75.1%; with NCI-H226 lung, 96.5%; in the experiment with NCI-H322M lung, 87%; in the experiment on HOP-62 NSCLC, 96.5%; in the experiment with NCI-H460 lung it was 82.4%; in the experiment on HOP-92 NSCLC it was 103%. The growth in the experiment on NCI-H522 lung was 80.1%; in the experiment with A549/ATCC NSCLC, 97.7%; in the experiment with 786-0 renal, 94.5%; with COLO 205 colon, 100%; in the experiment on DU-145 prostate it was 92%; in the experiment with K-562 leukemia, 71.2%. The growth was 102% with MALME-3M melanoma; 84.3% in the experiment with MDA-MB-231 breast; 94.2% with RXF 393 renal; 97.1% in the experiment on SF-268 CNS; 96.3% in the experiment on SF-295 CNS; 93.8% in the experiment on SF-539 CNS. The growth in the experiment on UACC-257 melanoma was 99.9%; in the experiment with M14 melanoma, 87.8%.
In the case of `C=C(C)[C@@H]1CC[C@]2(CO)CC[C@]3(C)[C@H](CC[C@@H]4[C@@]5(C)CCC(NCCc6ccc(O)cc6)C(C)(C)[C@@H]5CC[C@]43C)[C@@H]12` (stereo not given in full), the growth with NCI-H23 lung is -86.6% (active); in the experiment on NCI-H226 lung, 66.8%; in the experiment on NCI-H322M lung, -76.5% (active); in the experiment with HOP-62 NSCLC, -77.5% (active); in the experiment with NCI-H460 lung it was -89.5% (active); in the experiment with HOP-92 NSCLC it was -93.2% (active). In addition, the growth was -81.3% (active) in the experiment with NCI-H522 lung; -87.1% (active) in the experiment on A549/ATCC NSCLC; -92.7% (active) with 786-0 renal; -76.4% (active) in the experiment on COLO 205 colon; -96.5% (active) in the experiment with DU-145 prostate; -51.2% (active) in the experiment with K-562 leukemia. For the same compound, the growth with MALME-3M melanoma was -81.5% (active); in the experiment with MDA-MB-231 breast it was -87.3% (active); in the experiment with RXF 393 renal it was -91.2% (active); in the experiment with SF-268 CNS, -88.8% (active); in the experiment on SF-295 CNS it was -95.8% (active); in the experiment on SF-539 CNS it was -88% (active). For the same compound, the growth was -78.2% (active) in the experiment with UACC-257 melanoma and -84.9% (active) in the experiment with M14 melanoma.
With `COc1cc(-c2nc3occn3c2-c2ccnc(NCCCNS(=O)(=O)c3ccccc3)n2)ccc1F`, the growth is 45.6% with NCI-H23 lung; 18.4% with NCI-H226 lung; 78.3% in the experiment on NCI-H322M lung; 73.9% with HOP-62 NSCLC; 47.8% in the experiment on NCI-H460 lung; 63.4% in the experiment with HOP-92 NSCLC. Further, the growth with NCI-H522 lung was 26.6%; in the experiment with A549/ATCC NSCLC, 38%; in the experiment on 786-0 renal it was 63.8%; in the experiment with COLO 205 colon, 28.8%; in the experiment on DU-145 prostate, 52.5%; with K-562 leukemia, 26.5%. Besides, the growth with MALME-3M melanoma was 18.4%; in the experiment with MDA-MB-231 breast, 45.1%; in the experiment with RXF 393 renal it was 48.6%; with SF-268 CNS, 52.8%; with SF-295 CNS, 46%; with SF-539 CNS, 78.8%. The growth is 41.4% in the experiment on UACC-257 melanoma and 17.2% with M14 melanoma.
For the compound `CCN(CC)CCCC(C)Nc1ccc2cc(OC)ccc2n1` (stereo not given), the growth was 107% in the experiment with NCI-H23 lung; 107% in the experiment with NCI-H226 lung; 94.7% with NCI-H322M lung; 91.4% in the experiment on HOP-62 NSCLC; 108% in the experiment with NCI-H460 lung; 91.5% in the experiment on HOP-92 NSCLC. The growth was 99.1% in the experiment with NCI-H522 lung; 85.4% in the experiment on A549/ATCC NSCLC; 98.9% in the experiment on 786-0 renal; 107% in the experiment on COLO 205 colon; 99.9% with DU-145 prostate; 131% with K-562 leukemia. Besides, the growth in the experiment on MALME-3M melanoma was 114%; in the experiment with MDA-MB-231 breast it was 104%; in the experiment with RXF 393 renal, 112%; in the experiment on SF-268 CNS, 91.2%; in the experiment with SF-295 CNS, 97.4%; with SF-539 CNS it was 100%. Further, the results for the growth in the experiment on UACC-257 melanoma and in the experiment with M14 melanoma were 94.7% and 99.3%, respectively.

The values are drawn from PubChem BioAssay (NCI).
